# Reference: PubChem BioAssay (EPA / NIEHS)
# Activity calls are given as the source filed them. How the source made its calls, unless noted: active means hit-call score of the fitted dose curve at least 0.9, where 1 is the maximum; inactive means score below 0.9.
# Tested on: Thyroperoxidase (TPO), gene 54314
# Assay: CCTE_Simmons_AUR_rTPO: CCTE's Amplex UltraRed Assay for Thyroperoxidase (TPO) Inhibition, Simmons Lab (AID 2283662; active means hit-call score of the fitted dose curve at least 0.9, where 1 is the maximum;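 on AC50: potency for loss of signal meaning inhibition of peroxidase activity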)
# In short: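 Rat thyroid microsomes (5 ug protein) with 25 uM Amplex UltraRed and 300 uM H2O2 in 200 mM phosphate buffer, 30 min at 37C in dark; fluorescence 544/590 nm. Eight concentrations, 5 nM–87.5 uM final, 0.5% DMSO, triplicate biological replicates.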
Structure (SMILES),outcome,AC50
CC(C)NCC(O)COc1ccc(CC(N)=O)cc1 (stereo not drawn),inactive,
O=C1OC[C@H](Cc2cccc(O)c2)[C@H]1Cc1cccc(O)c1,,7.74 µM (active)
Oc1ccc2cc(SSc3ccc4cc(O)ccc4c3)ccc2c1,,2.45 µM (active)
CCCCC(CC)COC(=O)c1ccc(O)cc1 (stereo not drawn),,44.7 µM (active)
Cc1cc(C)nc(NS(=O)(=O)c2ccc(N)cc2)n1,,14.3 µM (active)
Cc1cc(S(=O)(=O)O)ccc1N=Nc1c(O)ccc2ccccc12,,35 µM (active)
CCOC(=O)c1ccc(N)cc1,,22.2 µM (active)

# Read-out: not listed separately
# Assay: CEETOX_H295R_MTT_cell_viability: Viability Assessment in the CeeTox HT-H295R MTT Assay (AID 2283718);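 on AC50: curve fitted both ways so AC50 may mark viability loss or gain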
# In short: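 MTT reduction (0.5 mg/ml, 4 h at 37 C; absorbance at 570 and 650 nm) gave viability as background-corrected percent change versus controls. H295R cells had 48 h forskolin (10 uM) prestimulation, then 48 h chemical exposure at 0.1% DMSO.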
Structure (SMILES),outcome,AC50
COc1ccc(CCN2CCC(Nc3nc4ccccc4n3Cc3ccc(F)cc3)CC2)cc1,inactive,
C=C[Si]1(C)O[Si](C)(C=C)O[Si](C)(C=C)O[Si](C)(C=C)O1 (stereo not drawn),inactive,
OCc1cccc(Oc2ccccc2)c1,inactive,
CC(C)(C)CC(C)(C)c1ccc(OCCOCC[N+](C)(C)Cc2ccccc2)cc1,inactive,
COCCc1ccc(OCC(O)CNC(C)C)cc1 (stereo not drawn),inactive,
Cc1cc(=O)oc2cc(N(C)C)ccc12,inactive,
CCOC(=O)[C@@H](C)Oc1ccc(Oc2nc3ccc(Cl)cc3o2)cc1,inactive,
CC=Cc1ccc(OC)c(OC)c1,inactive,
CCCCCCCCN1CCCC1=O,,0.882 µM (active)
CC1(C)C(=O)N(Cl)C(=O)N1Br,inactive,
CC(C)Nc1nc(N)nc(Cl)n1,inactive,
CCC(C)c1cc([N+](=O)[O-])cc([N+](=O)[O-])c1OC(=O)OC(C)C (stereo not drawn),inactive,
COc1ccc(OC)c(N=Nc2c(O)ccc3ccccc23)c1,inactive,
Nc1ccc(N)c2c1C(=O)c1ccccc1C2=O,inactive,
BrCc1cccc(Oc2ccccc2)c1,inactive,
CC=Cc1ccc(OCC)c(O)c1,inactive,
